# Active and inactive are the calls of the source.
# What was measured:
# Albumin (Bos taurus) = Albumin (Bos taurus) (UniProt P02769); assay: compounds binding labelled BSA control protein – biochemical, small-molecule microarray, Alexa647 label, 635/667 nm fluorescence, artefact control for SMM control protein annotation, profiling panel (AID 1118); details: BSA-A647 binding, fluorescence 635 nm, higher = more signal;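 note: score merges 667 nm emission intensity and signal-to-noise per printed compound spot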
# [1] = probe aXIP binding to arrayed compounds – biochemical, NeuroSMM set, 635/667 nm fluorescence, primary screen (AID 1119); details: small-molecule microarray, higher = more signal, called active from +8 up or from −8 down;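 note: probe is the protein aXip251-270 applied at 1 µg/mL to compound-printed slides; binding of probe to printed compounds measured as 667 nm fluorescence plus signal to noise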
# [2] = probe aNOTCH3 binding on compound microarray – biochemical, small-molecule microarray, 635/667 nm fluorescence, primary screen (AID 1120); details: higher = more signal;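 note: probe is a biotin-tagged antibody raised against NOTCH3 rather than NOTCH3 protein; score merges spot fluorescence near 667 nm with spot signal to noise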
# [3] = probe aNOTCH2 binding on compound microarray – biochemical, small-molecule microarray, 635/667 nm fluorescence, primary screen (AID 1121); details: higher = more signal;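 note: score merges feature fluorescence read at 667 nm with its signal to noise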
# [4] = biological target: Carbonic anhydrase 2 (Homo sapiens) (UniProt P00918); assay: compounds binding carbonic anhydrase 2 – biochemical, small-molecule microarray, Alexa647-labelled CAII, profiling panel (AID 1122); details: CAII-A647 binding fluorescence, higher = more signal
# [5] = COS7 lysate on small-molecule microarray, probe aHis, 635 nm (AID 1123); details: COS7 cell lysate, fluorescence, higher = more signal;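 note: z-score combines 667nm fluorescence intensity with signal-to-noise per printed compound spot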
# [6] = probe aLAP1 signal on lysate-treated microarray – cell lysate, small-molecule microarray, COS7 lysate, primary screen (AID 1124); details: probe aLAP1, fluorescence, higher = more signal;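 note: lysate comes from COS7 cells expressing LAP1 and is applied at 0.3 µg/mL; score merges spot fluorescence near 667 nm with signal-to-noise over triplicate slides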
# Sam68 (KHDRBS1) = assay: compounds binding KHDRBS1 protein – biochemical, small-molecule microarray, 635 nm fluorescence, primary screen (AID 1125); details: higher = more signal;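 note: score merges 667 nm channel intensity with signal to noise over triplicate slides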
# [7] = tested on: Chordin-like protein 2 (CHRDL2); assay: compounds binding chordin-like 2 – biochemical, small-molecule microarray, 635 nm fluorescence, primary screen (AID 1126); details: fluorescence 635 nm, higher = more signal;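 note: printed compound slides probed with Chrdl2 protein at 4 µg/mL for 1 h at 4 C; score merges 667 nm emission intensity with signal to noise over three replicate slides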
# [8] = biological target: Concanavalin-A (Canavalia ensiformis) (UniProt P02866); assay: compounds binding concanavalin A lectin – biochemical, small-molecule microarray, Alexa647 label, 635 nm, artefact control for SMM control protein annotation, primary screen (AID 1127); details: ConA-A647 binding fluorescence, higher = more signal;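 note: z combines 667 nm emission intensity with signal-to-noise across three replicate slides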
# [9] = compounds binding Alexa647 anti-His antibody – biochemical, small-molecule microarray, 635 nm fluorescence, artefact control for SMM control protein annotation, primary screen (AID 1128); details: higher = more signal;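 note: score merges feature fluorescence with signal-to-noise for each printed compound spot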
# [10] = tested on: Human papillomavirus type 1a E7 protein (residues 1-88); assay: HPV1a E7 small-molecule binders, primary screen, biochemical, small-molecule microarray, residues 1-88, 635 nm (AID 1129); details: small-molecule microarray binding, fluorescence 635 nm; higher = more signal
# [11] = biological target: Focal adhesion kinase 1 (Homo sapiens) (UniProt Q05397); assay: PTK2 protein binding on printed compound slides – biochemical, small-molecule microarray, 635/667 nm fluorescence, BSA, DTT, primary screen (AID 1130); details: 635 nm fluorescence, higher = more signal;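 note: composite of spot emission at 667 nm and signal to noise over triplicate slides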
# [12] = tested on: Fibrinogen (Alexa647-labelled); assay: Alexa647-fibrinogen binding to printed small molecules – biochemical, small-molecule microarray, 635/667 nm fluorescence, artefact control for SMM control-protein annotation, profiling panel (AID 1131); details: fibrinogen-A647 binding fluorescence, higher = more signal;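 note: z-score merges 667 nm fluorescence with per-spot signal-to-noise over triplicate slides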
# [13] = biological target: Follistatin (Homo sapiens) (UniProt P19883); assay: FST protein binding to printed compounds – biochemical, small-molecule microarray, 635/667 nm fluorescence, primary screen (AID 1132); details: 635 nm fluorescence, higher = more signal
# [14] = biological target: Fibroblast growth factor 2 (Homo sapiens) (UniProt P09038); assay: basic fibroblast growth factor binding to printed compounds – biochemical, small-molecule microarray, 635/667 nm fluorescence, primary screen (AID 1133); details: FGF2, fluorescence 635/667, higher = more signal
# [15] = JC-1 mitochondrial potential readout, lung cancer cells – cell-based, A549, JC-1 fluorescence, basal, 24 h, 100 nL, profiling panel (AID 1138); details: higher = more signal;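 note: A549 lung adenocarcinoma cells under basal conditions with no added stimulus; test concentration not given here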
# Lefty1 = Lefty1 protein binding to printed compounds – biochemical, small-molecule microarray, 635/667 nm fluorescence, primary screen (AID 1139); details: fluorescence 635/667, higher = more signal
# [16] = tested on: wheat germ agglutinin (Triticum aestivum), Alexa647-labelled; assay: Alexa647-WGA lectin binding to printed small molecules – biochemical, small-molecule microarray, 635/667 nm fluorescence, artefact control for SMM control-protein annotation, profiling panel (AID 1140); details: WGA-A647 binding, 635 nm fluorescence, higher = more signal;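 note: score merges 667 nm feature emission with signal to noise over triplicate slides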
# [17] = biological target: Luciferin 4-monooxygenase (Photinus pyralis) (UniProt P08659); assay: inhibition of purified Photinus pyralis luciferase – biochemical, luminescence, purified enzyme, 2006 set, primary screen (AID 1141); details: purified firefly luciferase, SteadyGlo luminescence, 30 min; higher = more signal, called active from +8 up or from −8 down;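 note: cell-free assay with purified firefly luciferase at 100 ng per well in PBS; test concentration not given here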
# Sequence of Luciferin 4-monooxygenase (Photinus pyralis) (P08659 whole entry, looked up): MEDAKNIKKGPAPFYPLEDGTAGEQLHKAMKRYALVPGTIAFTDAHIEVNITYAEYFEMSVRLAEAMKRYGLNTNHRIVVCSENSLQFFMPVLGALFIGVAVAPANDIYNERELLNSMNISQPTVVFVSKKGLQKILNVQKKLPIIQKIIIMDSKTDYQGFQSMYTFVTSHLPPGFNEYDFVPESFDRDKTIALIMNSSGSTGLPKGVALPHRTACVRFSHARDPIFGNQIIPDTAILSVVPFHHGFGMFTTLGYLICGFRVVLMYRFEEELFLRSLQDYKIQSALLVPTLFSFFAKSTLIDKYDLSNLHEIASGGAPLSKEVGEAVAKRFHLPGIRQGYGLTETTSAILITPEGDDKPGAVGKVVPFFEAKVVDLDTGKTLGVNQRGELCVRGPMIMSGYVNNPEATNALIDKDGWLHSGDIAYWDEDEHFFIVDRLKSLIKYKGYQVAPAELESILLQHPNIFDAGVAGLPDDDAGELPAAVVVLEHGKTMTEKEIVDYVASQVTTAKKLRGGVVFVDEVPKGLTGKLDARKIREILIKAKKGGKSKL
# Sequence of Follistatin (Homo sapiens) (P19883 whole entry, looked up): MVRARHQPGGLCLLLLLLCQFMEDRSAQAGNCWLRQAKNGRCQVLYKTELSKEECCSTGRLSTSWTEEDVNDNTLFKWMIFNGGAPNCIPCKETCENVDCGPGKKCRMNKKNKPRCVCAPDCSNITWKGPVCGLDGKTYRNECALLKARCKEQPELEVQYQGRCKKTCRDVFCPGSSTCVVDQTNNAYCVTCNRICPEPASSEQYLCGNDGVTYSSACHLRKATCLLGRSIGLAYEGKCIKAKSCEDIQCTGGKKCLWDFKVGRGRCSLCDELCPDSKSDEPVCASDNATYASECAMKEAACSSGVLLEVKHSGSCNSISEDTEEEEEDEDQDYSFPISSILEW
# Sequence of Focal adhesion kinase 1 (Homo sapiens) (Q05397 whole entry, looked up): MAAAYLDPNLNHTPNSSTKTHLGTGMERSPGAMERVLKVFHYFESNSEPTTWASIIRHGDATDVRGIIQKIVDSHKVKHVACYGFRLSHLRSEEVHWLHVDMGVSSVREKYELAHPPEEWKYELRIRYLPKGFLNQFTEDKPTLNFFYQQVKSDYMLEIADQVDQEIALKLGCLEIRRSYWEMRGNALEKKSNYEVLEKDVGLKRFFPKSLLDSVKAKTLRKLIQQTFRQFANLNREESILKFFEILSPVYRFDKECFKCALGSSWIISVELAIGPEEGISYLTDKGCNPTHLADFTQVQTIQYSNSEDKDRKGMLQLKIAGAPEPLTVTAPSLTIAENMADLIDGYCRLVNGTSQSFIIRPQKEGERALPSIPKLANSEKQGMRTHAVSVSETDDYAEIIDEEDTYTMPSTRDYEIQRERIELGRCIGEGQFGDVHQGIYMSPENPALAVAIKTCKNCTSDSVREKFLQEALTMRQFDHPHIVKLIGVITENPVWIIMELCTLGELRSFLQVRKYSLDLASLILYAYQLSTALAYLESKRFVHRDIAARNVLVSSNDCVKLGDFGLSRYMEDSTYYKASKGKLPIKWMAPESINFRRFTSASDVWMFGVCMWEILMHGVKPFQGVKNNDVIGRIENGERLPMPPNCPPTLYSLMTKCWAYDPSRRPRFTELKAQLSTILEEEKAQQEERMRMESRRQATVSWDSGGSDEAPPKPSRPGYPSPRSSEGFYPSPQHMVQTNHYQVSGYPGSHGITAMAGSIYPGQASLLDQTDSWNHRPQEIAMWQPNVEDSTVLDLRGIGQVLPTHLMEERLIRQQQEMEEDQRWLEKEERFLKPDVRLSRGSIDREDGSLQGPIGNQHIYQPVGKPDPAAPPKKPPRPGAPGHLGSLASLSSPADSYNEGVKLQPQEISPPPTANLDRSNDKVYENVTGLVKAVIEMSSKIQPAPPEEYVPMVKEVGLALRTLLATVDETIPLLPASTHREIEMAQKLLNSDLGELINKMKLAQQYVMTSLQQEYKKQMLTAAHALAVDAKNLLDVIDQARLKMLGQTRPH
# Sequence of Concanavalin-A (Canavalia ensiformis) (P02866 whole entry, looked up): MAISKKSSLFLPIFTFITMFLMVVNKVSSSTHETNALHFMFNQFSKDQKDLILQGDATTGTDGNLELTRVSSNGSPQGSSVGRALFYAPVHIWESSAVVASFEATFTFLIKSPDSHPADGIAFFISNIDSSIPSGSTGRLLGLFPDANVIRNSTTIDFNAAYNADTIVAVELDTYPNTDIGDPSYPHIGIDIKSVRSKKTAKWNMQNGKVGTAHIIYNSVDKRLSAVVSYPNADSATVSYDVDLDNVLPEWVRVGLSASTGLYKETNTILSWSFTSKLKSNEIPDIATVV
# Sequence of Fibroblast growth factor 2 (Homo sapiens) (P09038 whole entry, looked up): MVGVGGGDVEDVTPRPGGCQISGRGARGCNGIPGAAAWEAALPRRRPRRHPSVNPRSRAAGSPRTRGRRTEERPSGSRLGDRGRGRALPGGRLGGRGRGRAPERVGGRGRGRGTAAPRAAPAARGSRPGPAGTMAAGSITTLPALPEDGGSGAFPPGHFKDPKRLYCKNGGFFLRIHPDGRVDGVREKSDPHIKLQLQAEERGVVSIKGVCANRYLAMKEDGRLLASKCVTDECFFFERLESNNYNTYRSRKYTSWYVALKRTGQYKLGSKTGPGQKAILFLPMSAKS
# Sequence of Albumin (Bos taurus) (P02769 whole entry, looked up): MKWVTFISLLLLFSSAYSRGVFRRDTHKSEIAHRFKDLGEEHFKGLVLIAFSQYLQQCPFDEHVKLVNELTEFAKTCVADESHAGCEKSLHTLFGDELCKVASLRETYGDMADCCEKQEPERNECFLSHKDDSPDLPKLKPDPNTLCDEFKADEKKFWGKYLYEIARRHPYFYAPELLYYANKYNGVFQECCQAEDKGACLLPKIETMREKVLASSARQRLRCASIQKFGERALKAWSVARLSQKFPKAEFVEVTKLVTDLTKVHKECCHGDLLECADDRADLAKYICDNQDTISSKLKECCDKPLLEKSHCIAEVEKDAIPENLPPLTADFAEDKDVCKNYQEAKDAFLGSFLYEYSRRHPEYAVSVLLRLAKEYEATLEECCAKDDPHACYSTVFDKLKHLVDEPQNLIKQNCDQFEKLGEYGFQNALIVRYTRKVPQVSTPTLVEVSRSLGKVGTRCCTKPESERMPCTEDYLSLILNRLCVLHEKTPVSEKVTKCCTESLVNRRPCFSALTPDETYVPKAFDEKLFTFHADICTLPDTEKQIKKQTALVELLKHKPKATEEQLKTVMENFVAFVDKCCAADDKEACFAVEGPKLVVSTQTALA
Compound,composite z-score (Albumin (Bos taurus)),composite Z-score [1],composite z-score [2],composite z-score [3],composite z-score [4],composite z-score [5],composite z-score [6],composite z-score (Sam68 (KHDRBS1)),composite z-score [7],composite z-score [8],composite z-score [9],composite z-score [10],composite z-score [11],composite z-score [12],composite z-score [13],composite z-score [14],z-score [15],composite z-score (Lefty1),composite z-score [16],z-score [17]
COC(=O)[C@]1(Cc2ccccc2CN=[N+]=[N-])N=C(c2ccc(OCCCO)cc2)O[C@@H]1c1ccccc1N=[N+]=[N-],-0.427,-0.741 (inactive),0.0026,0.015,0.518,0.999,1.47,0.163,0.62,0.91,1.29,0.833,0.499,-0.0222,1.15,0.802,-0.453,-0.251,0.425,-3.31 (inactive)
COC(=O)Cn1c(C(=O)N(C)C)cc2c1C[C@H]1CN(C(=O)c3ccccc3)[C@@](Cc3ccccc3)(C(=O)OC)[C@@H]21,0.759,-0.265 (inactive),0.194,0.417,0.792,1.55,0.817,-0.627,-0.537,0.169,0.733,0.278,0.499,-0.254,-0.253,0.179,0.553,-0.0528,0.533,3.15 (inactive)
COc1ccc(CCNC(=O)[C@@]2(C)c3ccccc3C(=O)N(Cc3ccc(OC(F)(F)F)cc3)[C@H]2c2ccc(CO)cc2)cc1,-0.146,0.431 (inactive),-0.104,-0.163,0.611,1.37,0.687,1.3,0.309,0.781,-0.0781,1.21,1.13,0.576,1.3,1.76,0.791,0.268,0.375,-0.629 (inactive)
COc1ccc([Si](C)(C)[C@@H]2[C@@H](CC(=O)N(CCO)Cc3ccccc3)O[C@]3(C(=O)N(Cc4cccc(I)c4)c4ccccc43)[C@H]2C)cc1,-0.783,0.0089 (inactive),0.0522,-0.0576,0.364,0.763,0.363,1.01,1.12,0.779,0.853,1.12,-0.14,0.604,1.48,1.68,-0.781,1.51,0.618,-0.216 (inactive)
CC(C)[Si]1(C(C)C)OCc2cc(-c3ccc(-c4ccc(Cl)c(Cl)c4)o3)nc(-c3ccc(Oc4ccccc4)cc3)c21,-0.753,-1.23 (inactive),-0.292,-0.197,-0.554,-0.558,-0.397,-1.08,-1.24,-1.08,-0.768,-1.88,-0.0554,-1.02,-1.21,-1.57,0.229,-1.34,-0.0312,0.586 (inactive)
COc1ccc([Si](C)(C)[C@H]2[C@H](CCO)O[C@@]3(C(=O)N(Cc4ccccc4)c4ccc(NC(=O)[C@H](C)O)cc43)[C@@H]2C)cc1,0.639,0.393 (inactive),0.372,-0.0274,0.48,2.28,-0.298,0.463,0.0883,0.473,0.779,1.16,0.361,0.967,0.578,-0.145,-0.924,0.575,0.75,-0.355 (inactive)
CN1C(=O)C2C=CC(C(O)COCc3ccccc3)N(Nc3ccc([N+](=O)[O-])cc3[N+](=O)[O-])C2C1=O (stereo not given),0.186,0.215 (inactive),0.0596,0.046,0.368,1.49,0.578,0.447,-0.693,-0.445,-1.08,1.08,0.903,-0.428,-0.232,0.41,1.89,-0.798,0.333,-1.05 (inactive)
CC(C)[Si](C#Cc1ccccc1)(O[C@H](c1ccccc1)c1cn(Cc2ccccc2)nn1)C(C)C,0.939,0.708 (inactive),-0.127,-0.189,0.57,0.467,0.471,0.879,0.664,1.17,0.409,1.11,0.188,0.588,1.11,1.3,-0.485,-0.0104,0.139,-1.3 (inactive)
COc1cc(CO)cc(I)c1O[C@H]1C=C(C(=O)NCCO)C[C@@H](N(CCN2CCOCC2)C(=O)C2CCCO2)[C@@H]1O (stereo not given in full),-0.184,0.204 (inactive),0.0261,-0.0684,-0.107,-0.61,-0.0581,-0.0878,0.365,-0.0855,0.0704,0.413,0.192,-0.0246,0.132,0.144,1.48,0.159,-0.139,-0.91 (inactive)
COCCOC(=O)N1C(=O)[C@@]2(c3cc(C#CC4=CCCCC4)ccc31)[C@H](c1ccc(O)cc1)N1[C@H](c3ccccc3)[C@H](c3ccccc3)OC(=O)[C@H]1[C@@H]2C(=O)N1CCc2cc(OC)c(OC)cc2C1,0.699,-0.007 (inactive),-0.0014,-0.0454,0.468,2.29,0.743,1.28,-0.329,0.753,1.38,1.19,0.567,0.789,0.427,0.423,0.273,0.0605,0.726,0.0369 (inactive)
CC[C@@H]1C=C(C(=O)O)[C@H](c2cccc(Cl)c2)N1S(=O)(=O)c1ccc(C)cc1,0.951,-0.147 (inactive),-0.0581,0.0274,0.824,2.46,0.501,1.09,-0.682,0.471,1.47,1.14,0.887,-0.611,-0.126,-0.686,0.435,-0.908,0.226,0.556 (inactive)

# — PubChem BioAssay
